# HEK cytotox – Cytotoxic Profiling in HEK 293 Cell Line of Diverse Libraries Using Quantitative High-Throughput Screening; HEK 293 viability, ATP luminescence (CellTiter-Glo), 48-72 h; Potency, µM (series often up to 115 µM), without a hit: at the highest dose activity change, negative = cytotoxicity, most hits filed as inhibitors; 94,000 tested, 6.6% active; AID 1345083, 2018; note: % is set by controls: 0 for no effect and ±100 for the full control effect; nearly all actives have a fitted effect of over 60% in size
#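 HEK 293 seeded at 250 cells/well receive compound via pintool. After 48 or 72 hr at 37 degree Celsius, 5% CO2 and 95% humidity, CellTiter-Glo is dispensed and luminescence read following 10 min at room temperature.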
# NPR1 antag – Natriuretic polypeptide receptor (hNpr1) antagonism - Primary qHTS; HEK293 hNpr1 GloSensor cGMP, ANP-stimulated luminescence; Potency, µM (series often up to 46.3 µM), for inactives: at the top dose activity change, negative = inhibition, usual class: inhibitors; 76,000 tested, 1.6% active; AID 1347048, 2019; calls by dose curve; note: % is set by controls: 0 for no effect and ±100 for the full control effect; nearly all actives have a fitted effect of over 60% in size
#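 HEK293 cells stably expressing human Npr1 and cGMP GloSensor pGS-40F, loaded 2 h with 2% GloSensor reagent, given compound 30 min at room temperature. Luminescence read before and 20 min after 0.1 nM hNppA.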
# Luciferase inh – Firefly luciferase inhibition profiling of diverse chemical library using quantitative high-throughput screening; Luciferin 4-monooxygenase (Photinus pyralis), P08659; purified P. pyralis luciferase, luminescence, biochemical; Potency, µM (doses to about 115 µM), hits mostly inhibitors; 76,000 tested, 2.5% active; note: % is set by controls: 0 for no effect and ±100 for the full control effect; nearly all actives have a fitted effect of over 65% in size
# Target sequence (P08659 whole entry, looked up): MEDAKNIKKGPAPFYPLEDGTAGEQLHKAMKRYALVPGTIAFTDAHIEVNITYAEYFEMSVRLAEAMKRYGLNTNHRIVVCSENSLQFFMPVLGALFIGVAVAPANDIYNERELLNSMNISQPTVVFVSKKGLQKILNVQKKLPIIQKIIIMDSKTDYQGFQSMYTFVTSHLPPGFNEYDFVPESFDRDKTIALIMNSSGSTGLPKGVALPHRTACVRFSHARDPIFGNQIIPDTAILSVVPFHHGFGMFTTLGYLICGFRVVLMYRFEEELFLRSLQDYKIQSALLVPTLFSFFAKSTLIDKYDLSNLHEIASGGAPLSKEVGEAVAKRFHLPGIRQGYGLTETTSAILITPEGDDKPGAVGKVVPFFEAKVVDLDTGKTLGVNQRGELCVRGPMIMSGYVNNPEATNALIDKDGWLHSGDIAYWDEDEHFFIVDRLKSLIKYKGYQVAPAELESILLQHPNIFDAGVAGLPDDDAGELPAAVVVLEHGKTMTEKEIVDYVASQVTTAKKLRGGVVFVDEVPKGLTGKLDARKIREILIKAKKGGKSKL
#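 Biochemical qHTS: compound (6-point titration) added to 10uM D-luciferin plus 10uM ATP in Tris acetate pH 7.5 buffer with Mg, Tween-20 and BSA, then purified enzyme at 10nM; light output imaged.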
# GPT2 inhibitor – Primary qHTS assay for inhibitors of Glutamate pyruvate transaminase 2 (GPT2); Alanine aminotransferase 2 (Homo sapiens), Q8TD30; 100,000 tested, 0.25% active; Recombinant GPT2, coupled pyruvate oxidase/HRP Amplex Red fluorescence; Potency, µM (series often up to 57.7 µM), for the others: at the top dose activity change, negative = inhibition, actives largely listed as inhibitors; note: % is set by controls: 0 for no effect and ±100 for the full control effect; nearly all actives have a fitted effect of over 60% in size
#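 Recombinant GPT2 (10ng/uL) with 250uM a-KG and 2mM L-alanine, 30 min at room temperature, in HEPES pH 7.5 buffer. Pyruvate detected by pyruvate oxidase/HRP/Amplex Red fluorescence after 30 min in the dark; AOA (50uM) as positive control.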
# NIH3T3 tox – Cytotoxic Profiling in NIH 3T3 Cell Line of Diverse Libraries Using Quantitative High-Throughput Screening. NIH 3T3 viability, CellTiter-Glo ATP luminescence, 48-72 h. Potency, µM (highest dose often 96.7 µM), without a hit: top-dose activity change, negative = cytotoxicity, actives largely listed as inhibitors. 94,000 tested, 4.3% active. AID 1345082, 2018; note: % is set by controls: 0 for no effect and ±100 for the full control effect; nearly all actives have a fitted effect of over 55% in size
#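 Luminescent ATP readout (CellTiter-Glo, 10 min RT) after 48 or 72 hr compound exposure of NIH 3T3 cells seeded at 400 cells/well in 1536-well format; quantitative HTS.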
# Npr1 antag conf – Natriuretic polypeptide receptor (hNpr1) antagonism - Confirmation | shares compounds with NPR1 antag | AID 1347044, 2019 | HEK293 hNpr1 cGMP GloSensor luminescence, ANP-stimulated | 1,400 tested, 76% active | Potency, µM (titrated, usually from 57.6 µM), without a hit: top-dose activity change, negative = inhibition, actives largely listed as inhibitors; calls by dose curve; note: nearly all actives have a fitted effect of over 70% in size
# NPR2 antag – Natriuretic polypeptide receptor (hNpr2) antagonism - Subtype selectivity assay. shares compounds with NPR1 antag. HEK293 hNpr2 GloSensor cGMP luminescence, CNP-stimulated. Potency, µM (doses to about 57.6 µM), for the others: at the top dose activity change, negative = inhibition, usual class: inhibitors. 1,400 tested, 67% active; calls by dose curve; note: nearly all actives have a fitted effect of over 70% in size
# FLuc counter – Natriuretic polypeptide receptor (hNpr1) antagonism - Confirmation firefly luciferase (FLuc) inhibition counterscreen | Potency, µM (doses to about 57.6 µM), for inactives: at the top dose activity change, negative = inhibition, usual class: inhibitors | purified FLuc enzyme, luminescence, Km substrate | shares compounds with NPR1 antag | AID 1347047, 2019 | 1,400 tested, 0.7% active; note: 0% is about no effect
# GloSensor ctrl – Natriuretic polypeptide receptor (hNpr1) antagonism - Counterscreen GloSensor control cell line. 1,400 tested, 69% active. HEK293 GloSensor cGMP, SNP-stimulated, luminescence. Potency, µM (highest dose often 57.6 µM), for inactives: at the top dose activity change, negative = inhibition, most hits filed as inhibitors. AID 1347051, 2019. shares compounds with NPR1 antag; calls by dose curve; note: % is set by controls: 0 for no effect and ±100 for the full control effect; nearly all actives have a fitted effect of over 70% in size
# * = called active by the depositor; i = inactive; ? = inconclusive; / = not tested or not shown; [ ] = another dose, or the depositor's remark. Rows were chosen to be rich in hits. Some 10% of all compounds tested hit in one or more screens of this group. Unless noted, calls come from the whole dose curve; as a rule, active = well fitted curve in the direction sought with a large enough effect; inconclusive = small, poorly fitted or top-dose-only effect, or another doubt; inactive = no such curve, though single readings can be large; an effect the other way counts as inactive or inconclusive. Potency is the fitted concentration of half-maximal effect.
SMILES,HEK cytotox,NPR1 antag,Luciferase inh,GPT2 inhibitor,NIH3T3 tox,Npr1 antag conf,NPR2 antag,FLuc counter,GloSensor ctrl
CCCc1ccc2oc(C(=O)N(CC)Cc3ccncc3)c(C)c2c1,25µM*,13µM*,i,5%,?,19µM*,19µM*,-13%,17µM*
Cc1cc(C(=O)NCC2Cn3cccc3CN2Cc2ccccc2)n[nH]1 (centres undefined),?,1%,?,i,-22%,/,/,/,/
CC(C)(Oc1nn(CCN2CCOCC2)c2ccccc12)C(=O)NCc1ccccc1,?,-11%[70.6 µM],i,-16%[88.5 µM],-12%[138 µM],/,/,/,/
COc1ccc(Cl)cc1C(=O)N1CCN(C(=O)c2nnn3c2COC(c2ccccc2)C3)CC1 (centres undefined),?,?,i,i,?,?,?,2%,-25%
O=C(c1ccc(F)c(Cl)c1)N1CCN(C(=O)c2nnn3c2COC(c2ccccc2)C3)CC1 (centres undefined),?,13µM*,i,i,?,22µM*,24µM*,1%,22µM*
O=C(Nc1ccccc1)N1CC(Oc2ccc(-c3noc(-c4ccncc4)n3)cc2)C1,?,11µM*,i,i,-25%,6.1µM*,8.6µM*,-1%,6.1µM*
NCc1ccccc1-c1cccc(Cl)c1,?,/,/,i,?,/,/,/,/
Cc1cc(C)cc(-c2ccc(CN3CCCC(NC(=O)c4ccc(Cl)nc4)C3)cc2)c1 (centres undefined),?,/,/,5%,-12%,/,/,/,/
Cc1ccc(NC(=O)N[C@@H](Cc2ccccc2)C(=O)N2CCCOCCNC(=O)CC2)cc1C,-30%,4%,i,4%,-19%,/,/,/,/
COc1ccc(C(=O)N2CCC3(CC2)N=C(c2ccc(Cl)cc2)NO3)cc1OC,?,11µM*,i,i,-29%,11µM*,12µM*,0%,9.7µM*
CN(CCc1ccccc1)C(=O)CCC1CCN(c2cc(NC3CC3)ncn2)CC1,35µM*,11µM*,i,?,?,22µM*,22µM*,-14%,14µM*
O=C(CCC1CCCC1)N1CCCC(c2noc(COc3ccccc3F)n2)C1 (centres undefined),?,?,i,1%,?,/,/,/,/
COc1ccc(C(=O)N2CCC3(CC2)N=C(c2ccc(Br)cc2)NO3)cc1OC,?,10µM*,i,i,-24%,6.9µM*,11µM*,-1%,6.9µM*
Cc1ccc(C(=O)N[C@H]2CO[C@H]3[C@@H]2OC[C@@H]3Nc2nccc(-c3ccc(-c4ccccc4)cc3)n2)cc1,13µM*,?,i,-27%,-27%,?,-24%,-14%,-27%

# Source: PubChem BioAssay
